Test results reported in the supplement of paper PMC10681739.

What was measured:
ETS1 = biological target: T1, ETS1 (UniProt P14921); assay: ETS1 binding intensity (PBM fluorescence) in presence of RUNX1, normalised to ETS1-only experiment (arbitrary fluorescence units); higher = stronger binding; conditions: ETS1 concentration 1 nM; RUNX1 concentration 25 nM
T1 sequence: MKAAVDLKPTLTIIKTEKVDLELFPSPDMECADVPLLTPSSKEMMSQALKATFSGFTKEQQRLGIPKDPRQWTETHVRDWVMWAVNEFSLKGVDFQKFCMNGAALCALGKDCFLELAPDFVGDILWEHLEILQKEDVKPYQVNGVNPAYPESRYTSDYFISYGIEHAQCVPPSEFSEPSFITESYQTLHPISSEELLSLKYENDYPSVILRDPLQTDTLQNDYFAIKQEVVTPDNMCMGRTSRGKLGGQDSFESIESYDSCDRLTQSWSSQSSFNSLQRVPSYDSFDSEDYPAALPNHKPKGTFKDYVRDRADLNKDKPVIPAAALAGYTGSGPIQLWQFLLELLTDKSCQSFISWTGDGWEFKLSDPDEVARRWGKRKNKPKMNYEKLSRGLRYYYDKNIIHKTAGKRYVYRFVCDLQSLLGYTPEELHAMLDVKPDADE

RUNX1 = RUNX1 (UniProt Q01196); assay: RUNX1 binding intensity (PBM fluorescence), RUNX1 alone (arbitrary fluorescence units); higher = stronger binding; conditions: RUNX1 concentration 2 nM; ETS1 concentration 0 nM
Experimental: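 Cooperative gcPBM on 36-bp genomic probes with neighbouring ETS1 and RUNX1 sites. Recombinant human RUNX1 (2 nM) was incubated alone or with ETS1 (25 nM) and detected with anti-RUNX1 antibody plus Alexa488 secondary. Values are medians over 4 replicate spots; the RUNX1+ETS1 data were normalised to the RUNX1-only data. The probes sit in constant array flanks that are not printed.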
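Throughout, for RUNX1 binding intensity (PBM fluorescence), RUNX1 alone: Full-length recombinant human RUNX1 bound to double-stranded 36-bp genomic probes on a high-density microarray, scored as Alexa488 fluorescence per spot via anti-RUNX1 antibody, median of four replicate spots.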

Chain of RUNX1 (Q01196 whole entry): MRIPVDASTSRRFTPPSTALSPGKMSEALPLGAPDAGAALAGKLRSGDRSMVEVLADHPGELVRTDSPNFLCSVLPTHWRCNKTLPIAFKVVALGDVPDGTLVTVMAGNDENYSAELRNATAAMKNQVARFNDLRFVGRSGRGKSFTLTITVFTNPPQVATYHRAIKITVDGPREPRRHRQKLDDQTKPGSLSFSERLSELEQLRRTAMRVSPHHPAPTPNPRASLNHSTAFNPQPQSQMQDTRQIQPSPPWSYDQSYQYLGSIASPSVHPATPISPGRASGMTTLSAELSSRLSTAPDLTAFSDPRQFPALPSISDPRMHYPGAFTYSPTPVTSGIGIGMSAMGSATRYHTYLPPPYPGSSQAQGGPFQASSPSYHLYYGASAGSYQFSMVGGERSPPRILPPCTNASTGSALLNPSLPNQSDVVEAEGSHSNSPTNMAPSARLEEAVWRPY

Sequence	ETS1 binding intensity (ETS1)	RUNX1 binding intensity (RUNX1)
GCTACGGGTTCCCCGGATGGAGCCGCAGTCCGGCCG	715	–
CCCCTTCATCCGCCTCTCTCTCACCGCGCCGCTCCC	330	–
AGGGTTGGGGAGGATGTTGTGGTTATTATTGACATA	4990	1570
CTGAAGGCTGGGGAGGAAGTGACCGCCCTCATATGC	2330	–
AAAGGGAAGTTGGCGGGAGTTCAAAACCACCGGGGC	494	–
ACAGCGCCTCTTCCTGCTCTACCACATCTGATGTCC	352	–
CTTCCATCCAGGAAGCTTGTGGTGCAACAGCAGTGT	1100	–
CCCCGTTACGCCCATCCGGCTCCCGCATAGGGCGTC	402	–
AAACCCTGAGTAATCGGAAGTGGTTAGGAGTGAGAG	6580	–
GCATGTTCAAAAGGATGTGGGTGCTTACCTAGTGCC	1230	–
AGCTCCAGGAAGAGGGCCTGAAAACCAAACGGGGGA	474	–
GCAGGCGTGCGCTTCCGCTCCAACCCGCGCACTTCG	1100	–
TGCGCCAGCCTTCCTGTCGTGGTCACCGGTGGCAGC	400	–
CTCCCCCAGCACATCCTCTGCCACCGCTGCCTTTCC	361	–
GGAGGGCTTCCTGCCCACCACCACCCACAGCAGCTG	676	–
GAACCCCAAGTTCCGGCTGGCACTGCGGCGGAGCCT	299	–
CAGATTCGTGTTTCCGTGCCCGCAGCTCCGTCAGCT	362	–
CGCCGGACGTAGTGACGTAGCGCGCAGCCGCAGCGG	476	–
CGCCGGTCCCATATCCTTTCTGCGGGGTGAGCAGCA	431	–
GGCGGAACTTGTGCGTACGCTGGAAAACCGCTGGGG	545	–
TCACTCCTCTTCCTTCCTGCCACCCACAGGGTCAGC	378	–
GGTACCAAGGGCAGAGGATGTGGTGAGGTGTGGAGG	3140	–
TCGCTTCCTGCTCCACTTCTCGGCGCCCACATCTCC	523	–
CTGCGTCCCGGAAGGAGCGAGCTTGCGGAGCGTGAA	542	–
TGGGATTCTCACTTCCGATCAGCGGTCCTGAACCCG	622	–
